aSyn UTR act: Activators via SNCA 5'UTR binding, MLPCN; alpha-synuclein 5'UTR reporter, activators screen; activity score, % (tested at 7.5 µM), hits read low; actives 7.1% (n = 300,000); AID 1814; in the data active means activity score below about -60%
* = called active by the depositor. Only a sample is shown.

SMILES | aSyn UTR act
Cc1nnc(NC(=O)c2c(F)c(F)c(F)c(F)c2F)s1 | -73*
Cc1snc(SCC(=O)c2ccc(F)cc2)c1C#N | -124*
CN1N=C(C(=O)N2CCc3c([nH]c4ccccc34)C2c2ccccc2Cl)CCC1=O (configuration not stated) | -69*
COc1ccc2nc(C)cc(SCC(=O)N/N=C/c3cccc4ccccc34)c2c1 | 47
O=C(/C=C/c1ccccc1)N1CCC(c2ccccc2)C1 (configuration not stated) | -82*
CCOC(=O)C(CC(=O)c1ccccc1)CC(=O)c1ccccc1 | -105*
O=C(Nc1nncs1)c1cc2c(s1)CCC2 | -132*
C=CCN1C(=O)S/C(=C\c2ccc(N3CCOCC3)cc2C)C1=O | -152*
Cc1nnc(NC(=O)C2COc3ccccc3O2)s1 (configuration not stated) | -118*
C=C(C)COc1ccc(-c2[nH]ncc2-c2ccc(Br)cc2)c(O)c1 | 91
Cc1cc2oc(=O)cc(CN(C)Cc3ccccc3F)c2cc1Cl | -80*
O=C(Nc1ccccc1)Nc1ccc(-n2ccc(C(F)(F)F)n2)cc1 | -277*
CCn1c2ccccc2c2nnc(SCC(=O)Nc3ccc4c(c3)OCO4)nc21 | -96*
Cc1cccc(N=Nc2cnc(N)s2)c1 | -109*
NC(=O)COc1ccc2cc(-c3ccc(F)cc3)c(=O)oc2c1 | -75*
CCc1nnc(NC(=O)CSc2nc3c(cc2C#N)CCC3)s1 | -159*
COC(=O)Cn1c(=NC(=O)c2ccc([N+](=O)[O-])s2)sc2cc(Br)ccc21 | -68*
CC1=NN(C(N)=S)C(=O)C1N=Nc1ccc(C)cc1C (configuration not stated) | -102*
Cc1ccc(NC(=O)c2ocnc2C)cc1Cl | -240*
COc1ccc(-c2cc3ncnc(Cl)c3s2)cc1 | -69*
O=[N+]([O-])c1ccc(-c2nc(=S)c3c(o2)CCCC3)cc1 | -106*
O=C(COc1ccccc1-c1ccccc1)N/N=C/c1cccc2ccccc12 | 75
Cc1ccnc(NC(=O)c2cc3ccccc3o2)c1 | 97
O=C(Nc1ccc2oc(-c3ccncc3)nc2c1)c1ccccc1F | -135*
Clc1ccc(-c2cn3c(n2)SCC3)cc1 | -186*
SMILES | aSyn UTR act
CC(C)n1cc(CN2CCCC(C(=O)Nc3cccc(-c4cc5ccccc5[nH]4)c3)C2)cn1 (configuration not stated) | 58
Fc1ccccc1-c1nc(-c2ccc(Cl)cc2)no1 | -203*
CN(C)C(=S)Nc1ccc(N2CCOCC2)cc1 | -68*
Cc1ccc(Nc2nc3ccccc3s2)cc1 | -171*
Oc1ccc(-c2[nH]ncc2-c2ccc(Cl)cc2)c(O)c1 | -62*
COc1cc(/C=C/C(=O)c2ccc(C)cc2)ccc1OCC#N | -100*
Nc1c2c(nc3sc4c(c13)CCCC4)-c1ccccc1CC2 | -75*
Cc1ccc2nc(-c3ccc(NC(=S)NCCC(C)C)cc3)sc2c1 | -192*
COc1cc(C(=O)Nc2cc3c(cc2N2CCCCC2)n(C)c(=O)n3C)cc(OC)c1OC | -79*
COc1ccc(/C(C)=N/NC(=O)c2ccccc2OCc2ccccc2)c(OC)c1 | -118*
Cc1c(-c2nc(N)nc(Nc3ccccc3F)n2)oc2ccccc12 | -178*
CCC1CCCCN1C(=O)CSc1nnc(-c2cccs2)o1 (configuration not stated) | -74*
COc1ccc(Nc2cc3n(c(=O)n2)CCc2cc(OC)c(OC)cc2-3)c(C)c1 | 80
O=C(Nc1nc2c(F)cc(F)cc2s1)C1CCN(C(=O)c2ccc(F)cc2)CC1 | -162*
O=C1Nc2ccccc2/C1=N/c1sc2c(c1C(=O)NCCc1ccccc1)CCCC2 | -87*
CCOC(=O)c1ccc(NC(=O)Oc2ccccc2)cc1 | -66*
CCN(CC)S(=O)(=O)c1ccc(NC(=O)c2ccccn2)cc1 | -120*
Cc1cccc(-c2nsc(SCC(=O)N3CCCC3)n2)c1 | -140*
c1ccc(-n2cnnc2SCc2nc3ccccc3s2)cc1 | -146*
Cc1nc2cc(NC(=O)NCCC3=CCCCC3)ccc2o1 | -151*
Cc1ccc(NC(=S)NC2CCCCC2)cc1S(=O)(=O)N(C)C | -65*
CCOc1ccc(CNC(=O)Nc2ccccc2)cc1 | -103*
CC(=O)c1cc(C#N)c(SCc2ccccc2C#N)nc1C | -97*
CC(=O)c1ccc(NC(=O)C(C)NCc2ccccc2Cl)cc1 (configuration not stated) | -78*
COc1cccc(OCc2cc(C(=O)N(C)CCOc3ccc(C)cc3)no2)c1 | -133*
SMILES | aSyn UTR act
O=C(NCc1ccc(F)cc1)Nc1ccccc1 | -108*
CCC(=O)Nc1ccc2nc(C3CC3)n(Cc3ccc(C(C)(C)C)cc3)c(=O)c2c1 | -150*
O=C(COc1ccccc1)Nc1cc(Cl)ccc1Cl | -91*
CS(=O)(=O)c1ccc2nc(NC(=O)Nc3ccccc3F)sc2c1 | -109*
O=C(c1ccc2oc(CCc3ccccc3)nc2c1)N1CCC(O)CC1 | -73*
CCc1ccc(NC(=S)Nc2cc(C(=O)O)ccc2N2CC3CC(C2)c2cccc(=O)n2C3)cc1 (configuration not stated) | -114*
O=C(CSc1nc2ccccc2o1)Nc1ccc(N2CCOCC2)c(Cl)c1 | -165*
COc1ccc(-n2cc(-c3ccc(Cl)cc3)[nH]c2=S)cc1 | -91*
COc1ccc2nc(SCc3ccccc3C)nc(C)c2c1 | -107*
Cc1cc(Cl)n2c(nc3ccccc32)c1C#N | 89
Cc1ccc(S(=O)(=O)N(C)c2ccc(OCC(=O)Nc3nc(-c4ccccc4)cs3)cc2)cc1 | -73*
COc1cccc(N/C=C/c2onc(C)c2[N+](=O)[O-])c1 | -151*
COc1ccc(/C=C/C(=O)C2C(=O)C=C(C)OC2=O)cc1O (configuration not stated) | -243*
CC(C)CNS(=O)(=O)c1ccc(C(=O)Nc2ccc3c(c2)OCCO3)cc1 | -98*
Nn1c(SCc2ccccc2)nc2ccccc21 | -127*
COc1ccc(-c2nnc(SCc3nc4ccccc4s3)n2C(C)C)cc1 | -107*
CCCCSc1nnc(-c2c[nH]c3ccccc23)n1C | -135*
CCN(CC)c1ccc(/C=N/NC(=O)Nc2ccccc2)cc1 | -150*
CNC(=O)/C(C#N)=C/c1ccc(OCCOc2ccccc2)cc1 | -66*
CCOC(=O)c1cnc(SCc2cccc(C)c2)nc1N | -89*
CC1(C)SC(=S)N(NC(=O)Nc2cccc3ccccc23)C1N(O)C(=O)Nc1ccccc1 (configuration not stated) | -88*
C/C(=N/Nc1ccnc2cc(Cl)ccc12)c1ccc(O)cc1 | -118*
Cc1cccc2c1cnn2C(=O)Nc1ccccc1Cl | -143*
O=C(/C=C/c1ccccc1)CC(=O)c1ccccc1O | -201*
Cc1ccc(/C=N/Nc2cccc3cccnc23)c(O)c1 | -271*
SMILES | aSyn UTR act
Cc1cc(C(=O)N/N=C\c2cc(C(C)(C)C)ccc2O)n[nH]1 | 75
Cc1ccc(C(=O)COC(=O)c2ccc(O)cc2)cc1 | -182*
O=C(CCl)N1CCCC1c1ccc2c(c1)OCCO2 (configuration not stated) | -152*
CCOC(=O)c1sc(=NC(=O)c2ccc(OC)c(OC)c2)n(C)c1C | -69*
CC(C)CNC(=S)NC1CC2CCCC(C1)N2C1CCCCC1 (configuration not stated) | -107*
CN1CCc2nc(SCC(=O)Nc3ccc(Cl)cc3)c(C#N)cc2C1 | -65*
COc1ccc(C(=O)/C=C/c2ccccc2)c(OC)c1 | -277*
CCN(CC)C(=S)SCC(=O)c1ccc(F)cc1 | -133*
CN(CCC#N)C(=O)CSc1ncnc2sc(-c3ccccc3)cc12 | -106*
OC(COc1ccc2ccccc2c1Cl)CN1CCOCC1 (configuration not stated) | -150*
Cc1cccc(/C(N)=N/OC(=O)C23CC4CC(CC(C4)C2)C3)c1 | -114*
COc1cccc(CN2C(=O)C3(C(C#N)=C(N)OC4=C3C(=O)CCC4)c3ccccc32)c1 (configuration not stated) | 63
Cc1ccc(Cc2cnc(NC(=O)c3cccs3)s2)cc1 | -91*

Compound activity (PubChem BioAssay)
